Dicer inh: blocks human Dicer maturation of pre-miR-21; Q9UPY3; cat-ELCCA pre-miR-21 Dicer processing, chemiluminescence; stronger effect = higher value; z-score at 25 µM; 6% of 47,000 active; in the data active = z-score above about 3, passing the limit was not always enough;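 also: plate controls were vehicle for no effect and no enzyme for full effect; higher signal means more uncleaved substrate so more Dicer inhibition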
Active calls of the source: *; ! = repeats disagree. This excerpt belongs to a sample that is enriched for hits.

SMILES	Dicer inh
Cc1cc(NC(=O)NCC(O)c2ccccc2)c(C(F)(F)F)o1 (stereo not given)	-1.27
O=c1c(=CNc2ccccc2)c(=O)c2cccc3cccc1c32	0.59
CCCOc1ccccc1C1C(C(=O)OCC)=C(C)NC2=C1C(=O)CC(c1ccccc1)C2 (stereo not given)	0.08
C=CCSc1nnnn1-c1ccc(OC(=O)C=C(C)C)cc1	-0.89
COc1ccc(C2C(C(=O)c3cccs3)=C(O)C(=O)N2CCCn2ccnc2)cc1 (stereo not given)	-0.81
CCN(CC)CCSc1nc(O)c(C(C)C)c(=O)[nH]1	4.22*
COc1n[nH]c(C(=O)Nc2ccccc2F)c1[N+](=O)[O-]	1.12
COc1oc(-c2cccc(C)c2)nc1C(F)(F)F	3.63*
Cc1nc(C(=O)NCc2cc(F)cc3c2OCOC3)sc1-c1ccc2c(c1)CCO2	-7.68
O=C(Nc1ccc2[nH]ncc2c1)C1CCC1	-0.03
O=C(Nc1ccc(F)c(Cl)c1)c1cc2nc(-c3ccco3)cc(C(F)(F)F)n2n1	-0.06
O=C(O)c1c[nH]c2cc(Cl)cc(Cl)c2c1=O	43.9
Cc1cc(NC(=O)c2ccc(Cl)cc2Cl)n(C)n1	-0.87
NS(=O)(=O)c1ccc(CNC2CC(=O)N(c3ccc(Br)cc3)C2=O)cc1 (stereo not given)	22
CN(C)/C=N/NS(=O)(=O)c1ccccc1	-0.67
O=C(O)Cn1cnc2sc(-c3ccccc3)cc2c1=O	-0.51
O=C(NCCN1CCOCC1)c1cc2nc3c(c(C(F)(F)F)n2n1)CCc1ccccc1-3	4.34*
CCc1ccc(Oc2ccc(C(F)(F)F)cc2[N+](=O)[O-])cc1CC	-1.57
COc1ccc(C2C3CCc4ccccc4C3=NN2CCOC(=O)C2CC2)cc1 (stereo not given)	4.84*
Cc1ccc(C2CC(C(F)(F)F)n3ncc(C(=O)NCC4CCCO4)c3N2)cc1 (stereo not given)	0.63
Cc1ccc(-c2nc3cc(NC(=O)c4ccc([N+](=O)[O-])o4)ccc3o2)cc1	-0.19
O=C(O)c1ccc2nc3ccccc3nc2c1	-1.9
Cc1ccc2oc(=O)n(CC(=O)O)c2c1	1.29
CCOc1ccc(/C(O)=C2\C(=O)C(=O)N(c3nnc(C)s3)C2c2ccc(OC)c(OC)c2)cc1 (stereo not given)	2.32
CSC(=S)NNC(=O)c1cc(C)on1	0.27
SMILES	Dicer inh
O=c1nc(/C=C/c2ccc(-c3cccc(F)c3)o2)cc(C(F)(F)F)[nH]1	3.13*
COC(=O)c1ccc(Oc2ncnc3scc(-c4ccccc4)c23)o1	0.94
O=C(c1cnc2cc(-c3ccccc3)nn2c1)c1cc(Cl)ccc1O	-1.73
Cc1cc(NC(=O)Nc2cccc(C(F)(F)F)c2)n(-c2ccccc2)n1	1.06
CCCS(=O)(=O)N1CCN(C2CCN(C(=O)OCC)CC2)CC1	-1.15
OCn1nnn(-c2ccccc2)c1=S	0.35
CCOC(=O)c1cc(C)ccc1NC(=S)Nc1cccc(Cl)c1	-5.33
COc1cc(C2c3c(oc4cc(C)c(C)cc4c3=O)C(=O)N2CCCN(C)C)ccc1O (stereo not given)	0.06
O=C1c2cccc(Oc3ccccc3)c2C(=O)c2c(Oc3ccccc3)cccc21	-0.06
CC(C)C[C@H](NC(=O)OCC1c2ccccc2-c2ccccc21)C(=O)O	4.6*
CCCCSC1=C(C#N)C(=O)NC(c2ccc(C(=O)O)cc2)S1 (stereo not given)	-1.35
CN1CCN(C(=O)c2cnn3c(C(F)(F)F)cc(-c4ccco4)nc23)CC1	1.15
O=C(CCSc1nnc(NC(=O)Cn2c(=O)oc3ccccc32)s1)Nc1ccccc1	2.59
O=C(Oc1c(Br)cc(C(F)(F)F)cc1[N+](=O)[O-])c1ccccc1Cl	-0.27
N#CCC(=O)NNC(=S)NC1CCCCC1	-1
CCc1ccc(C2CC(=O)NC(SC)=C2C#N)cc1 (stereo not given)	0.11
CC(=O)OCC12COC(c3ccccc3OC(C)=O)C(C(C)=CC1C)C2C (stereo not given)	1.9
Oc1ccc2ncccc2c1C(Nc1ccccn1)c1ccco1 (stereo not given)	-1.03
CCOCCOC(=O)C1=C(C)NC2=C(C(=O)CCC2)C1c1cc(Br)c(O)c(OC)c1 (stereo not given)	0.03
COc1ccc(OC)c(NC(=O)CSc2nc3ccccc3nc2N2CCCC2)c1	1.38
CCOC(=O)c1cnc2cc(-c3ccco3)[nH]n2c1=O	2.59
Oc1ccccc1-c1nc(/C=C/c2ccccc2)no1	1.18
Cc1nc2ccccc2c2c1C(=O)N(c1ccccc1C(=O)OCC(=O)C(C)(C)C)C2=O	4.71*
OCC12CC3CC(CC(Br)(C3)C1)C2	0.13
C=CCOC(=O)c1sc(N2C(=O)c3oc4ccc(C)cc4c(=O)c3C2c2ccccc2F)nc1C (stereo not given)	2.3
SMILES	Dicer inh
CN(C)c1ccc(C(=O)NNC(=O)c2cc([N+](=O)[O-])ccc2N)cc1	2.06
CCOC(=O)C1CCN(/C=C(\C#N)S(=O)(=O)c2ccccc2)CC1	-0.41
COc1ccc(-c2cn3ccccc3n2)cc1	5.79*
Cc1c(O)c(Sc2ccccc2)c(=O)n(-c2ccccc2)c1-c1ccccc1	1.3
O=c1cc(CSc2ccc(Cl)cc2)nc(N2CCN(Cc3ccc4c(c3)OCO4)CC2)[nH]1	2.8
OC(CN1CCN(Cc2ccc3c(c2)OCO3)CC1)Oc1ccc(C(F)(F)F)cc1 (stereo not given)	-2.73
COc1ccc(-c2c(C)oc3cc(OC(C)C(=O)O)ccc3c2=O)cc1OC (stereo not given)	1.33
FC(F)(F)c1cc(-c2cccs2)n2ncnc2n1	-0.16
C=CCn1c(N)cc(=O)nc1SCC(=O)Nc1ccccc1	0.4
CCSc1nc2c(c(=O)n(C)c(=O)n2C)n1Cc1ccccc1C	-0.76
CCOc1cc(-c2cc(OCC)c3c(C)oc(C)c3c(=O)c2)ccc1O	3.55*
COc1ccc(-c2nnc3c4cnn(-c5ccccc5)c4ncn23)cc1	0.08
CCCc1cc(Br)c(-n2cccc2)c(Br)c1	-0.21
O=C(COC(=O)c1cc(Cl)ccc1O)c1ccc(-c2ccccc2)cc1	6.08*
O=C1CC(N2CCN(c3ncccn3)CC2)C(=O)N1c1ccc(Cl)cc1 (stereo not given)	-0.45
CS(=O)(=O)c1ccc(Cl)c(S(C)(=O)=O)c1	-1.32
NC(=S)CCn1cccc(C(F)(F)F)c1=O	-1.72
CC1CC(=O)N(c2ccc(F)cc2F)C(=O)C1	0.35
O=C1CC(N2CCN(c3ccc(O)cc3)CC2)C(=O)N1c1ccccc1 (stereo not given)	-1.45
O=[N+]([O-])C1=Cc2cc(Cl)ccc2OC1c1ccccc1Cl (stereo not given)	3.97*
COC(=O)c1ccc(C2/C(=C(/O)c3ccc(C)cc3)C(=O)C(=O)N2c2cccnc2)cc1 (stereo not given)	9
CCOC(=O)c1c(C)oc2ccc(OCC(=O)OC(C)(C)C)cc12	0.63
O=C(O)c1ccc2nc(-c3ccccc3)sc2c1	3.75*
Fc1cccc(CN2CCN(Cc3ccccn3)CC2)c1	0.51
O=c1cc(C(F)(F)F)[nH]n1-c1ccccc1	-2.63

Assay outcomes (PubChem)
